Experimental data taken from PubChem BioAssay (NCI).
The panel holds about 79,000 compounds, 15% with a hit somewhere; the sample as a whole holds those more often. Active and inactive are the calls of the source. No stated cut-off is given here; in the data, active means growth inhibition above about 70%; inactive means the rest.

Legend:
[1] = NCI Yeast Anticancer Drug Screen. Data for the rad52 strain (AID 147);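 further: 0% = growth of vehicle-treated control cultures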; conditions: S. cerevisiae rad52 mutant growth inhibition, active compounds read high
Procedure, shortened: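 DNA repair-defective yeast; compound exposure; growth scored against vehicle controls.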

[2] = NCI Yeast Anticancer Drug Screen. Data for the wt1 strain (AID 149);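 further: 0% = growth of vehicle-treated wt1 cultures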; conditions: S. cerevisiae wt1 strain (SPY 50644) growth inhibition, active compounds read high
Procedure, shortened: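 Growth inhibition read against vehicle controls after compound exposure of the wt1 yeast strain.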

[3] = NCI Yeast Anticancer Drug Screen. Data for the rad50EPP+ strain (AID 151);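 further: 0% = growth of vehicle-treated control cultures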; conditions: S. cerevisiae rad50 mutant strain, active compounds read high
Procedure, shortened: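 rad50EPP+ yeast treated with test compounds. Readout: growth vs vehicle control.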

[4] = NCI Yeast Anticancer Drug Screen. Data for the mgt1 strain (AID 153); conditions: S. cerevisiae mgt1 mutant growth inhibition, active compounds read high
Procedure, shortened: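 Growth inhibition relative to vehicle controls was scored for the mgt1 yeast strain after compound exposure.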

[5] = NCI Yeast Anticancer Drug Screen. Data for the rad50 strain (AID 155);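 further: 0% = growth of vehicle-only cultures of the same strain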; conditions: S. cerevisiae rad50 strain growth inhibition, active compounds read high
Procedure, shortened: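 Readout: growth inhibition relative to vehicle-treated cultures. Compound exposure was carried out in a genetically defined yeast strain deficient in DNA damage repair.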

[6] = NCI Yeast Anticancer Drug Screen. Data for the mec2-1 strain (AID 157); conditions: S. cerevisiae mec2-1 strain, active compounds read high
Procedure, shortened: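 Growth inhibition is read against vehicle-treated controls after compound exposure of the mec2-1 yeast strain, which is defective in DNA damage repair or cell cycle control.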

[7] = NCI Yeast Anticancer Drug Screen. Data for the rad14 strain (AID 159);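 further: 0% = growth of vehicle-treated control cultures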; conditions: S. cerevisiae rad14 strain growth inhibition, active compounds read high
Procedure, shortened: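 Growth inhibition vs vehicle controls; genetically altered yeast strain (DNA damage repair defect) treated with test compounds.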

[8] = NCI Yeast Anticancer Drug Screen. Data for the sgs1 mgt1 strain (AID 161);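 further: 0% = growth of cultures given vehicle only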; conditions: S. cerevisiae sgs1 mgt1 strain, active compounds read high
Procedure, shortened: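 Yeast cells carrying a defined DNA-repair defect were exposed to test compounds. Growth inhibition was measured relative to vehicle-treated controls.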

[9] = NCI Yeast Anticancer Drug Screen. Data for the CLN2oe strain (AID 163);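 further: 0% = growth of vehicle-only control cultures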; conditions: S. cerevisiae CLN2oe strain, active compounds read high
Procedure, shortened: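 Compound-treated yeast; growth vs vehicle ctrl = % inhibition. Genetically altered strain (cell-cycle control).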

[10] = NCI Yeast Anticancer Drug Screen. Data for the cln2 rad14 strain (AID 165);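 further: 0% = growth equal to vehicle treated cultures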; conditions: S. cerevisiae cln2 rad14 strain, active compounds read high
Procedure, shortened: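 Growth inhibition, relative to vehicle-treated controls, is the read-out. The test organism is a yeast strain with defined genetic alterations, cln2 rad14.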

[11] = NCI Yeast Anticancer Drug Screen. Data for the bub3 strain (AID 167); conditions: S. cerevisiae bub3 mutant strain, active compounds read high
Procedure, shortened: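 Readout: yeast growth inhibition, expressed relative to vehicle-only wells. The test organism is a mutant strain from a panel with lesions in DNA repair or checkpoint genes.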

[12] = NCI Yeast Anticancer Drug Screen. Data for the wt2 strain (AID 169);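 further: 0% = growth of vehicle-treated yeast cultures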; conditions: S. cerevisiae wt2 strain growth inhibition, active compounds read high
Procedure, shortened: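 Compound exposure of yeast; growth compared with vehicle controls; inhibition reported.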

[13] = NCI Yeast Anticancer Drug Screen. Data for the mlh1 strain (AID 171);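 further: 0% = growth of vehicle-treated control cultures of the same strain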; conditions: S. cerevisiae mlh1 strain growth inhibition, active compounds read high
Procedure, shortened: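 Compounds are applied to a genetically altered yeast strain, and its growth is compared with that of vehicle-treated cultures to give percent inhibition.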

[14] = NCI Yeast Anticancer Drug Screen. Data for the sgs1 strain (AID 173);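 further: 0% = growth of vehicle-only control cultures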; conditions: S. cerevisiae sgs1 mutant, active compounds read high
Procedure, shortened: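 Compounds applied to genetically altered yeast; growth compared with vehicle-treated cultures to give % inhibition.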

[15] = NCI Yeast Anticancer Drug Screen. Data for the mlh1 rad18 strain (AID 175); conditions: S. cerevisiae mlh1 rad18 strain growth inhibition, active compounds read high
Procedure, shortened: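 Cells of a genetically altered yeast strain, deficient in DNA damage repair, were treated with compound. Their growth was then compared with that of vehicle-treated cultures to give inhibition.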

[16] = NCI Yeast Anticancer Drug Screen. Data for the rad18 strain (AID 177); conditions: S. cerevisiae rad18 mutant growth inhibition, active compounds read high
Procedure, shortened: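 Compounds are applied to a repair-deficient yeast strain, and growth is compared with that of vehicle-treated cultures to give percent inhibition.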

[17] = at 5.0 µM (retest, dose inferred, filed as 0.5)
[18] = at 50.0 µM (retest, dose inferred, filed as 5.0)

Measured: growth inhibition

Nc1ccc(/C=C/c2ccc3cccnc3c2)cc1
inactive: [1]; at 1.2 µM -3% | [1]; at 3.7 µM -3% | [1]; at 11.0 µM -1% | [1]; at 33.0 µM 11% | [1]; at 100.0 µM 29% | [2]; at 1.2 µM 0% | [2]; at 3.7 µM -1% | [2]; at 11.0 µM -3% | [2]; at 33.0 µM -4% | [2]; at 100.0 µM -7% | [3]; at 1.2 µM -2% | [3]; at 3.7 µM 1% | [3]; at 11.0 µM 8% | [3]; at 33.0 µM 34% | [3]; at 100.0 µM 41% | [4]; at 1.2 µM 0% | [4]; at 3.7 µM 1% | [4]; at 11.0 µM -3% | [4]; at 33.0 µM -3% | [4]; at 100.0 µM 22% | [5]; at 1.2 µM 5% | [5]; at 3.7 µM 29% | [5]; [17] 5% | [5]; at 11.0 µM 23% | [5]; at 33.0 µM 14% | [5]; [18] 28% | [5]; at 50.0 µM 10.8% | [5]; at 100.0 µM 29% | [6]; at 1.2 µM -2% | [6]; at 3.7 µM -2% | [6]; [17] -1% | [6]; at 11.0 µM -3% | [6]; at 33.0 µM 1% | [6]; [18] 17% | [6]; at 50.0 µM 1.95% | [6]; at 100.0 µM 6% | [7]; at 1.2 µM 1% | [7]; at 3.7 µM 4% | [7]; at 11.0 µM 5% | [7]; at 33.0 µM 13% | [7]; at 100.0 µM 28% | [8]; [17] 3% | [8]; [18] 50% | [8]; at 50.0 µM 46.2% | [9]; at 1.2 µM 2% | [9]; at 3.7 µM 2% | [9]; at 11.0 µM 1% | [9]; at 33.0 µM -4% | [9]; at 100.0 µM 0% | [10]; [17] -5% | [10]; [18] 3% | [10]; at 50.0 µM -6.75% | [11]; at 1.2 µM 5% | [11]; at 3.7 µM 23% | [11]; [17] 24% | [12]; at 1.2 µM 1% | [12]; at 3.7 µM 8% | [12]; at 11.0 µM -2% | [12]; at 33.0 µM -4% | [12]; at 100.0 µM 9% | [13]; at 1.2 µM -1% | [13]; at 3.7 µM -1% | [13]; at 11.0 µM -1% | [13]; at 33.0 µM -2% | [13]; at 100.0 µM 21% | [14]; at 1.2 µM -1% | [14]; at 3.7 µM 1% | [14]; at 11.0 µM 3% | [14]; at 33.0 µM 20% | [14]; at 100.0 µM 46% | [15]; [17] 3% | [15]; [18] 20% | [15]; at 50.0 µM 32.8% | [16]; at 1.2 µM 1% | [16]; at 3.7 µM 1% | [16]; at 11.0 µM 11% | [16]; at 33.0 µM 59%
active: [11]; at 11.0 µM 85% | [11]; at 33.0 µM 94% | [11]; [18] 92% | [11]; at 50.0 µM 93.3% | [11]; at 100.0 µM 94% | [16]; at 100.0 µM 77%

O=C(NCCNCCNC(=O)c1cc(-c2ccccc2)nc2ccccc12)c1cc(-c2ccccc2)nc2ccccc12
inactive: [1]; at 1.2 µM -3% | [1]; at 3.7 µM -3% | [1]; at 11.0 µM -3% | [1]; at 33.0 µM -5% | [1]; at 100.0 µM 41% | [2]; at 1.2 µM -2% | [2]; at 3.7 µM -2% | [2]; at 11.0 µM -3% | [2]; at 33.0 µM -2% | [2]; at 100.0 µM 6% | [3]; at 1.2 µM -1% | [3]; at 3.7 µM 2% | [3]; at 11.0 µM 3% | [3]; at 33.0 µM 9% | [3]; at 100.0 µM 9% | [4]; at 1.2 µM -2% | [4]; at 3.7 µM -1% | [4]; at 11.0 µM -2% | [4]; at 33.0 µM 0% | [4]; at 100.0 µM 1% | [5]; at 1.2 µM -3% | [5]; at 3.7 µM -2% | [5]; [17] -11% | [5]; at 11.0 µM -4% | [5]; at 33.0 µM -2% | [5]; [18] 28% | [5]; at 50.0 µM 31.6% | [5]; at 100.0 µM 1% | [6]; at 1.2 µM -3% | [6]; at 3.7 µM -3%
